Test results from PubChem BioAssay AID1509 (The Scripps Research Institute Molecular Screening Center, 2009).
Out of some 220,000 compounds screened, about 770 (0.35%) were called active. Rule as the data show it: active = activation above about 11%; inactive = the rest. The full list was thinned out, with actives kept by preference.

These molecules were tested against Sphingosine 1-phosphate receptor 4 (Homo sapiens) (UniProt O95977) (assay: S1P4 receptor agonists, primary screen, cell-based (AID 1509;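 also: 0% = DMSO vehicle and 100% = reference agonist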)). Conditions: S1P4-expressing cell line, agonist reporter assay; at 4.98 µM; active compounds read high.
Sequence of Sphingosine 1-phosphate receptor 4 (Homo sapiens) (O95977 whole entry, looked up): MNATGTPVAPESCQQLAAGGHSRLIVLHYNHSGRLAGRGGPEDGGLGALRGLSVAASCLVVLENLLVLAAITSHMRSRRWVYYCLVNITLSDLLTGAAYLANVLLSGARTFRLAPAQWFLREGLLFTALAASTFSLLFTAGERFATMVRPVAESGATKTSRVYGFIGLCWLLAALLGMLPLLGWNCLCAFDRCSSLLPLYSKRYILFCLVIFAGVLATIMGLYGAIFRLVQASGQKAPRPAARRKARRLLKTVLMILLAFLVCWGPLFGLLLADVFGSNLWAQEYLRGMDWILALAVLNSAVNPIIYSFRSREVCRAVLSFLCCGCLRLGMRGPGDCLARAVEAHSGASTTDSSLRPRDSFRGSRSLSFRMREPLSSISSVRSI
With COc1ccc(C(C(=O)NC(C)(C)C)N(C(=O)Cn2nnc3ccccc32)c2ccc(C(C)=O)cc2)cc1O (centres undefined) the activation was 0.1% (inactive). For O=C(COC(=O)c1ccccc1F)Nc1cc(S(=O)(=O)N2CCOCC2)ccc1N1CCCC1, the activation was -0.01% (inactive). In the case of COc1ccc(S(=O)(=O)NC(C)C)cc1C(=O)NC1CCCCC1, the activation is reported as 1.54% (inactive). O=C1C(Cc2ccc(O)cc2)NC(=S)N1Cc1ccccc1 (centres undefined) was tested, and the activation was 0.05% (inactive). With Cc1ccc(CC(=O)Nc2cccc(C#N)c2)cc1 the activation was 1.55% (inactive). In the case of COCCn1c(SCc2nnc(-c3ccc(OC)c(OC)c3)o2)nc2sc3c(c2c1=O)CCC3, the activation is reported as 1.63% (inactive). CCN(CC)S(=O)(=O)c1cccc(-c2n[nH]c(=S)n2/N=C/c2ccc(C(=O)OC)cc2)c1 was tested, and the activation was 0.89% (inactive). For Cn1c(SCC(=O)N2CCOCC2)nnc1-c1ccc2ncccc2c1, the activation was 1.83% (inactive). For Cc1ccc(-n2c(C)cc(C(=O)CN3C(=O)C(=O)N(C4CCCC4)C3=O)c2C)cc1, the activation was 0.78% (inactive). With Cc1ccc(NC(=O)Nc2ccccc2)c(Br)c1 the activation was 19.4% (active). With Cc1ccc(NC(=O)N2CCSc3ccccc32)cc1 the activation was 0.59% (inactive). With Cc1ccccc1OCCC(=O)OCC(=O)NC(C)c1ccccc1 (centres undefined) the activation was -1.6% (inactive). With C/C(CCC(=O)OC[C@H]1O[C@H](C#Cc2ccccc2)C=C[C@@H]1Oc1ccc(C)cc1)=N\OC[C@@H](O)[C@H]1O[C@@H]2OC(C)(C)O[C@@H]2[C@H]1O the activation was 0.09% (inactive). In the case of CCCCCNC(=O)c1cccnc1SCC(=O)Nc1ccccc1OC, the activation is reported as 19.3% (active). In the case of O=C(CSc1nnc(Cc2ccccc2)n1-c1ccccc1)N1CCOCC1, the activation is reported as -2.13% (inactive). O=c1cc(N2CCCCC2)c(-c2ccccc2)nn1Cc1cccc(F)c1 was tested, and the activation was 0.58% (inactive). COc1cccc2c1CCC(NC(C)=O)C2=O (centres undefined) was tested, and the activation was 1.12% (inactive). With COc1ccccc1C(c1nnnn1C(C)(C)C)N1CCN(Cc2ccccc2)CC1 (centres undefined) the activation was -1.97% (inactive). In the case of O=C(NNS(=O)(=O)c1ccccc1)c1cnn(-c2ccc(Cl)cc2)c1C(F)(F)F, the activation is reported as 1.09% (inactive). In the case of O=C(NNC(=O)C1C2CCC(C2)C1C(=O)O)c1ccc(Cl)cc1 (centres undefined), the activation is reported as 1.68% (inactive). COC(=O)c1c(NC(=O)CN2C(=O)NC(CCc3ccccc3)C2=O)sc2c1CCCCC2 (centres undefined) was tested, and the activation was 0.65% (inactive). In the case of N#Cc1c(NC(=O)C2CC(Cl)=CCC2C(=O)O)sc2c1CCCCC2 (centres undefined), the activation is reported as 0.41% (inactive). For O=C(OCc1ccc([N+](=O)[O-])cc1)c1ccccn1, the activation was -1.16% (inactive). With N/C(=N\OC(=O)Cc1ccc([N+](=O)[O-])cc1)c1ccccn1 the activation was 15.5% (active). In the case of Cc1ccc(SCC(=O)Nc2ccc3c(c2)OCCO3)cc1, the activation is reported as -0.03% (inactive). In the case of COc1ccc(C(=O)N2CCc3cc(OC)c(OC)cc3C2c2cccc([N+](=O)[O-])c2)cc1 (centres undefined), the activation is reported as 0.65% (inactive). For O=C(CSc1nnc(Nc2ccccc2)s1)Nc1cccnc1Cl, the activation was 62.7% (active). With CC1=CC=CC2=N/C(=N\S(=O)(=O)c3ccc(F)cc3F)c3ccccc3CN12 the activation was 1.89% (inactive). With N/C(=N\OC(=O)c1ccc([N+](=O)[O-])cc1)c1ccccn1 the activation was -0.02% (inactive). For O=C(Nc1ccc(Br)cc1)c1cccc(NC(=O)C2C3CC4OC(=O)C2C4C3)c1 (centres undefined), the activation was 1.27% (inactive). For COc1ccc(/C=C2\N=C3CCCN3C2=O)cc1, the activation was 0.59% (inactive). For COc1ccc(CCNC(=O)COC(=O)Cc2cc(OC)c(OC)c(OC)c2)cc1, the activation was -1.28% (inactive). With NC(=O)c1ccc(-c2csnn2)cc1 the activation was -0.31% (inactive). CNC(=O)c1[nH]cnc1C(=O)N[C@@H](CC(C)C)C(=O)OCc1ccccc1 was tested, and the activation was 30.9% (active). In the case of Cc1cc2c(C)nc(N/N=C/c3ccccc3)nc2o1, the activation is reported as -1.39% (inactive). CCOc1ccc(/C(O)=C2\C(=O)C(=O)N(c3ccc(OC)cc3)C2c2ccccc2[N+](=O)[O-])cc1 (centres undefined) was tested, and the activation was 0.81% (inactive). For CC1CCCC(NC(=O)c2cccc(N3CCCC3=O)c2)C1C (centres undefined), the activation was -1.52% (inactive). For COc1ccc(-n2c(C)cc(C(=O)COC(=O)c3cc(OC)c(OC)cc3NC(=O)c3cccs3)c2C)cc1, the activation was -0.44% (inactive). For Cc1nn(-c2ccccc2)c(Cl)c1/C=C/C(=O)c1ccc(O)cc1, the activation was 4.66% (inactive). For COc1ccc(CCNC(=O)C(Sc2ccccn2)c2ccccc2)cc1OC (centres undefined), the activation was -2.85% (inactive). For COc1ccccc1CNC(=O)CNC(=O)c1cn(-c2ccccc2OC)c(=O)c2ccccc12, the activation was 16.9% (active). Cc1noc(C)c1COC(=O)Cn1c(C)nc2ccccc21 was tested, and the activation was -0.11% (inactive). With Cc1ccc(/C=N/NC(=O)Cn2ccc(C(F)(F)F)n2)o1 the activation was 1.08% (inactive). With Cc1cc(CNC(=O)c2cccc([N+](=O)[O-])c2)c2ccccc2n1 the activation was 1.06% (inactive). COc1ccc(C(=O)NN2C(=O)C3C(c4ccccc4)C=CC(c4ccccc4)C3C2=O)cc1 (centres undefined) was tested, and the activation was -0.98% (inactive). With CCOc1ncccc1C(=O)N(CC)CC(=O)Nc1ccc(NC(C)=O)cc1 the activation was 0.47% (inactive). For COc1ccccc1C1CC(=O)n2c(nc(-c3ccccc3)c2-c2ccccc2)S1 (centres undefined), the activation was -1.26% (inactive). For COc1cc(/C=C/C(=O)OCC(=O)Nc2cccc(Oc3ccccc3)c2)ccc1O, the activation was 0.15% (inactive). With CCCC(c1nnnn1C(C)(C)C)N1CCN(Cc2ccccc2)CC1 (centres undefined) the activation was 0.72% (inactive). With CSc1nc2nc3c(c(=O)n2[nH]1)CCC3 the activation was -0.27% (inactive). For CC(=O)Nc1ccccc1NC(=O)c1cc(C)cc(C)c1, the activation was 52.2% (active). For CC(C)c1ccc(NC(=S)NC2CC3C=CC2C3)cc1 (centres undefined), the activation was -1.16% (inactive). In the case of Cc1nn(CC(=O)Nc2ccc(N(C)C)cc2)c(C)c1[N+](=O)[O-], the activation is reported as -0.79% (inactive). CCOC(=O)/C=c1\s/c(=C\c2ccc(C#N)cc2)c(=O)n1CC(=O)Nc1cccc(C)c1C was tested, and the activation was -0.03% (inactive). For Cc1cc(C(=O)NNC(=O)CCC2CCCCC2)c(C)o1, the activation was 0.49% (inactive). In the case of CCN(CC)CCNC(=O)c1sc2ncn(CC(=O)Nc3ccc(C)c(Cl)c3)c(=O)c2c1C, the activation is reported as -1.34% (inactive). CCOC(=O)/C(C#N)=C/c1ccc(OCC(=O)Nc2ccccc2)c(OC)c1 was tested, and the activation was -0.12% (inactive). CCCCc1ccc(S(N)(=O)=O)cc1 was tested, and the activation was -0.75% (inactive). For O=C(CN1C(=O)NC(Cc2ccccc2)(Cc2ccccc2)C1=O)NCC1CCCCC1, the activation was -1.64% (inactive).
